The text below walks through data of PubChem BioAssay AID1241 (SRMLSC, 2008).

Among all 1,200 compounds or so, about 840 (70%) were called active. No rule for the calls is given here. So high a share suggests a set chosen from earlier hits. Not all results are given here. Measured potencies and affinities stand elsewhere.

The test in a line: compounds inducing NF-kB luciferase expression – cell-based, SH-SY5Y, dose response (AID 1241). Particulars: SH-SY5Y NF-kB promoter luciferase reporter; series mostly up to 30 µM. For orientation: A reporter such as luciferase makes a cellular process visible.
Regarding `CC1=C/C(=N\OS(=O)(=O)c2ccccc2)C(C)=CC1=O`, the fold induction over control entry is “inactive”.
Turning to `Cn1c(-c2ccc(Br)o2)nc2cc(Br)ccc21`, the fold induction over control entry was “inactive”.
Under `Clc1ccccc1-c1nnc(-c2cccs2)o1` stands “inactive”.
For `O=C(Nc1nccs1)c1sc2ccccc2c1Cl`, the fold induction over control result was “inactive”.
Under `CCCCCCOc1ccc(OC(=O)c2ccncc2)cc1` stands “inactive”; under `CCCCCCOc1ccc(/C(N)=N/O)cc1`, “inactive”.
As to `N#Cc1c(NCCO)nc(NCc2ccccc2)c2c1CCN(Cc1ccccc1)C2`, the fold induction over control entry is “inactive”.
For the compound `Cc1ccccc1NC(=O)/C=C/c1ccc([N+](=O)[O-])s1`, the fold induction over control entry is “inactive”.
Regarding `CCC(=O)Nc1cccc(C(=O)/C=C/c2ccccc2)c1`, the fold induction over control result was “inactive”.
Take `Cc1ccc(NC(=O)/C=C/c2cccs2)c([N+](=O)[O-])c1`: the fold induction over control result was “inactive”.
Take `Cc1nn(Cc2ccccc2)c(Cl)c1/C=C/C(=O)OCC(=O)N1CCCC1=O`: the fold induction over control result is “inactive”.
Consider `Cc1cccc(NC(=O)c2csnn2)n1`, for which the fold induction over control entry is “inactive”.
In the case of `COc1ccc(OCCOC(=O)c2[nH]c(C)c(C(C)=O)c2C)cc1`, the fold induction over control result is “inactive”.
With `Cc1ccc(Nc2nc(N)nc(CSc3ncccn3)n2)cc1`, the fold induction over control result was “inactive”.
The same measure for `Cc1cc(N2CCOCC2)ccc1/C=C1/SC(=O)NC1=O`: “inactive”.
For the compound `Cc1ccc(/C=N/N=C/c2ccc(C)s2)s1`, the fold induction over control entry is “inactive”.
For `CCOC(=O)c1ccc(NC(=O)N2CCc3ccccc32)cc1`, the fold induction over control entry was “inactive”.
As to `CCCCNC(=O)c1cc(-c2ccc(F)cc2)on1`, the fold induction over control result is “inactive”.
On to `COc1ccc2c(=O)c(-c3ccccc3)coc2c1`, for which the fold induction over control result is “inactive”.
For `CN(C)c1ccc(C(=S)NCc2ccco2)cc1`, the fold induction over control entry is “inactive”.
For the compound `Cc1nnc(SCC(=O)Nc2nsc(-c3ccc(C(C)(C)C)cc3)n2)s1`, the fold induction over control result was “inactive”.
Regarding `COc1ccc(C2=NN3C(C2)c2ccccc2OC32C(=O)N(C)c3ccccc32)cc1` (stereo not drawn), the fold induction over control result is “inactive”.
Under `CC(=O)c1cc(N2CCOCC2)ccc1[N+](=O)[O-]` stands “inactive”.
For `O=C(O)/C=C\C(=O)Nc1ccccc1C#Cc1ccccc1`, the fold induction over control entry was “inactive”.
Regarding `CC(C)c1cc(C(=O)Nc2cc(Br)ccc2O)no1`, the fold induction over control result is “inactive”.
For `CC(C)Cc1cc(C(=O)Nc2cc(Br)ccc2O)no1`, the fold induction over control entry was “inactive”.
The same measure for `CCc1cc(C(=O)Nc2ccc(C)cc2Br)cs1`: “inactive”; for `O=C(CCC(=O)c1cccs1)c1cccs1`: “inactive”; for `O=C(CC(SCc1ccco1)c1ccc(O)cc1)c1cccs1` (stereo not drawn): “inactive”.
`Cc1ccc(C(=O)COC(=O)c2ccc(O)cc2)cc1`: the fold induction over control result was “inactive”.
Turning to `Cc1ccc(C)c(OCC(=O)O/N=C(\N)c2ccccn2)c1`, the fold induction over control result is “inactive”.
With `CC(C)c1ccc(/C=N/NC(=O)c2c(Cl)cnn2C)cc1`, the fold induction over control entry was “inactive”.
`CC(=O)c1sc(NC(=O)c2cccc(C)c2)nc1C`: the fold induction over control result is “inactive”.
Turning to `O=C(Nc1cccnc1)c1cc(-c2ccc3c(c2)OCO3)on1`, the fold induction over control result was “inactive”.
As for `O=c1c2c(nc3cc(-c4ccccc4)[nH]n13)CCS2`, the fold induction over control entry was “inactive”.
`Cc1ccc(CN2CN(S(=O)(=O)c3cccs3)c3nc4ccccc4nc32)cc1`: the fold induction over control result is “inactive”.
Consider `CCOC(=O)c1sc2nc3c(cc2c1N)COC(C)(C)C3`, for which the fold induction over control entry was “inactive”.
Regarding `Nc1c(C(=O)C2CC2)sc2nc3c(cc12)CCC3`, the fold induction over control result was “inactive”.
Under `O=C(Nc1ccc(Cl)cn1)c1ccc([N+](=O)[O-])o1` stands “inactive”.
Under `COc1ccc(NC(=O)c2cc3ccccc3o2)cc1` stands “inactive”.
Take `Cc1cccc(NC(=O)c2cc3ccccc3o2)c1`: the fold induction over control entry was “inactive”.
Turning to `O=C(Nc1cccc(Br)c1)c1cc2ccccc2o1`, the fold induction over control result was “inactive”.
As for `COc1ccc2oc(=N)c(C(=O)Nc3ccccc3)cc2c1`, the fold induction over control entry is “inactive”.
Consider `CCN1C/C(=C/c2ccc(N3CCOCC3)cc2)C(=O)/C(=C/c2ccc(N3CCOCC3)cc2)C1`, for which the fold induction over control result is “inactive”.
Under `Cc1ccc(NC(=O)/C(C#N)=C(\N)C(Cl)(Cl)Cl)nc1` stands “inactive”.
As for `N/C(=N\OC(=O)COc1ccc(Cl)cc1Br)c1ccncc1`, the fold induction over control result is “inactive”.
For `CN1CCN(CC(=O)Nc2ccccc2[N+](=O)[O-])CC1`, the fold induction over control entry is “inactive”.
Under `COc1ccccc1/C=N\Nc1cn[nH]c(=O)c1Cl` stands “inactive”.
